Experimental data: ChEMBL document CHEMBL3988442, “University of Dundee, Small-Polar-MMV Screening Library” (2021)
Among all 48,000 compounds or so, about 13,000 (27%) showed an effect of 50% or more. The list shows a part of the results.

Test system: Wolbachia pipientis
Experiment: Anti-Wolbachia Cell-Based Screen
Assay type: functional
Design: scale not given: in the data most compounds retested in dose-response had high values
Details: 5 µM

Compound	Percent Effect [%]
CCn1ccnc1CN1CCC(CNC(=O)c2ccc(C)nc2)C1 (stereo unspecified)	-5.867
CC(C)CC(=O)N1CC(=O)c2sc(Nc3ccc(F)cc3F)nc2C1	102.3
Cc1cccc(-n2nc(CC(C)C)nc2CCn2ccc(=O)[nH]c2=O)c1	22.44
CC(C)CNC(=O)C(C)N1CCN(C2CCN(C(C)C)CC2)CC1 (stereo unspecified)	-39.91
Cc1cnn(CCCn2ncc(N3CCC(CN)C3)cc2=O)c1 (stereo unspecified)	-3.735
CN1CCN(Cc2cnc3n2CCN(C(=O)c2cnccn2)C3)CC1	-7.558
CNc1cncc(C2CCCN2C(=O)CCn2ccnc2)n1 (stereo unspecified)	78.35
CCc1ccc(C(=O)N2CCCC(c3nn[nH]n3)C2)cc1 (stereo unspecified)	6.219
CC(NC(=O)c1cccnc1N(C)C)c1ccccc1Br (stereo unspecified)	9.946
CC(C)CNC(=O)Nc1ccc(CN2CCOC2=O)cc1	-13.36
COc1ccccc1Oc1ncccc1CNC(=O)CN1CCCC1=O	-22.72
CSCC[C@H](N)c1nnc(SCc2cc(C)ccc2C)o1.Cl	100.9
CN1CCn2c(-c3cnn(C)c3)cnc2C12CCN(CC1CC1)CC2.O=C(O)C(F)(F)F.O=C(O)C(F)(F)F.O=C(O)C(F)(F)F	-10.48
COCCCN(C)c1ncccc1I	0.1394
CCS(=O)(=O)N1CCC2(CN(c3cccc(F)c3)C(=O)CN2C)C1.O=C(O)C(F)(F)F (stereo unspecified)	7.629
CCC(C)CNC(=O)[C@@H]1CCCN1c1nccc(Nc2ccccc2)n1 (stereo partly specified)	83.24
CCc1nc(CN2CCCC(NCc3nnc(C4CC4)n3C)C2)no1 (stereo unspecified)	109.6
CCOC(C)c1noc(CN2CCN(c3ccncc3)CC2)n1 (stereo unspecified)	-6.635
CNC(=O)c1cnc(/C=C/c2cc(OC)cc(OC)c2)s1	5.835
CC(C)N1CCC(C(=O)N[C@H](C(=O)O)c2cccc(F)c2F)CC1	23.96
CN(Cc1ccccc1O)C(=O)Nc1cc(F)cc(N2CCCC2)c1	-6.524
Cc1nc(CN2CCCC(NCc3cccc4ccccc34)C2)no1 (stereo unspecified)	107.2
O=C(Cn1ccnc1)N1C[C@@H]2CC[C@H](Oc3ccccc3)[C@@H]2C1	-14.9
Cc1ccc2nc(CN3CCCCC3CCN3CCOCC3)cn2c1 (stereo unspecified)	98.48

Compound	Percent Effect [%]
Cc1cccc(CN2CC3(CCNCC3)OCC2=O)n1	-5.931
Cc1cnccc1CN1Cc2ccccc2O[C@]2(CC[C@H](CO)CC2)C1	131.4
COc1ccc(CCC2CCCN(CC(=O)O)C2)cc1 (stereo unspecified)	116.8
CCOc1ccc(OCC)c(NCc2cc(C)on2)c1	-0.4612
N#CC1C(=O)Nc2c(cnn2C2CCCC2)C12CCCC2 (stereo unspecified)	15.25
CCN(C)S(=O)(=O)c1ccc(Cl)cc1C#N	-3.723
CCN1CCC(CNC(=O)C(c2ccc(F)cc2)N(C)C)(N(C)C)CC1 (stereo unspecified)	-1.923
COc1cccc2c1ccn2CCNC(=O)C(C)C	18.92
Cc1ccc(OCc2cccc(C(=O)N(C)C(C)CC#N)c2)cn1 (stereo unspecified)	-5.236
C[C@@H]1CN(c2ccc(Cl)cn2)C[C@]1(C)O	110.4
c1cnn(C2CN(Cc3noc(C4CC4)n3)C2)c1	20.24
COCCNC(=O)CN(C)Cc1ccc(F)cc1Cl	14.02
CC(C)c1cc(CNC(=O)NCc2cccc(N3CC=CC3)c2)on1	1.94
Cc1ccc(N2CC[C@H]3O[C@H](C(=O)N4CCCCO4)CC[C@H]32)nn1.O=C(O)C(F)(F)F	105.7
CCCn1ccc2cc(NC(=O)CC3CCCO3)ccc21 (stereo unspecified)	3.072
CC(=O)N1CCC(N2CCN3C(=O)N(Cc4ccccn4)C[C@H]3C2)CC1	-4.667
CCS(=O)(=O)N1CCc2ncnc(C)c2CC1	-1.649
CCc1ccc(NC(=O)CC2Cn3ncnc3NC2=O)cc1 (stereo unspecified)	123.1
CCN(C(=O)c1nc2c(s1)CCCN2c1ccc(C)nn1)C(C)C	87.32
Cc1cccc(C(=O)N2CCCC2)c1NCC(=O)NC(C)(C#N)C1CC1 (stereo unspecified)	5.415
Cc1cccc2sc(NC(=O)CN3CCCC(O)(CO)C3)nc12 (stereo unspecified)	-1.543
CN(C)CC(=O)N1CCC2(CC1)COCCN(Cc1ccncc1)C2	-9.31
COCCNC(=O)NCCc1cccc(OC)c1O	-1.079
COc1cccc(CN2CCN(c3ccc4nncn4n3)C(C)C2)c1 (stereo unspecified)	-8.631

Compound	Percent Effect [%]
COc1cnc(C2(O)CCN(C(=O)c3cccnc3)CC2)c(OC)n1	2.765
NC(=O)C1CCN(Cc2ccc(S(=O)(=O)N3CCCC3)o2)CC1	-8.364
CNc1cc(C)nc(N2C[C@@H](C(=O)O)[C@H](C3CC3)C2)n1	7.259
CCOc1ccc(C(=O)NCc2ccnc(N3CCCC3)c2)cn1	-6.067
COc1ccc(C(=O)NS(=O)(=O)c2cccc(C#N)c2)cc1	98.14
Cc1noc(-c2ccc(N3CCCC(C(=O)c4nccn4C)C3)nc2)n1 (stereo unspecified)	20.25
COc1ccc(CN2CCO[C@H]3CN(C4CCCC4)CC[C@H]3C2=O)cc1.O=C(O)C(F)(F)F	4.442
CC(C)=CCN1Cc2nnc(C3CCOCC3)n2C(Cc2c[nH]cn2)C1 (stereo unspecified)	-4.476
O=C(CCc1cc(Cl)no1)N1CCCCC1CCn1ccnc1 (stereo unspecified)	-6.627
O=C(Nc1ccc(F)cc1)C1CNCCN1C(=O)CSc1ccncc1 (stereo unspecified)	-2.751
Fc1cnc(N2CCCn3c(CN4CCOCC4)nnc3C2)nc1.O=C(O)C(F)(F)F.O=C(O)C(F)(F)F	-2.409
O=C(NCCCN1CCOCC1)c1ccnc(OCc2ccccc2)c1	13.78
Cc1cccc(C)c1Oc1ncccc1CNC(=O)C1COC(=O)N1 (stereo unspecified)	89.56
Cc1ncsc1-c1nc(-c2cccc(CN3CCOCC3)c2)no1	1.772
O=C(N1CC(c2cccnc2)C1)C1(c2ccc(F)cc2)CCOCC1	1.587
O=C(O)c1cc(-c2ccoc2)cc(S(=O)(=O)NC2CC2)c1	13.87
COc1ccccc1OC1(C(=O)O)CCN(c2cc(C)nc(C)c2)CC1	-31.32
O[C@@H]1CN(Cc2cc(Cl)cc3cccnc23)C[C@@H]1O	10.63
Cc1cccc(NC(=O)CCC(=O)NCC(=O)c2ccccc2F)c1	-5.456
C[C@@H]1CN(C(=O)C2CCOCC2)C[C@]12CCN(c1cccnc1)C2=O.O=C(O)C(F)(F)F	-10.36
O=C(Cn1ccnc1)N1C[C@@H]2CC[C@H](Oc3ccc(Cl)cc3)[C@@H]2C1	109.7
Cc1cnn(CC2CN(Cc3nc(-c4ccoc4)no3)CCO2)c1 (stereo unspecified)	-0.2172
Cc1nn(C)c(C)c1CNCc1ccnc(N2CCOCC2)c1	7.637
